Rows were chosen to be rich in hits. Some 21% of all compounds tested hit in one or more screens of this group.
Pf growth 48h: P. falciparum growth inhibition at 48 hours (one generation); P. falciparum luciferase growth in erythrocytes, 48 h; Potency, µM (series often up to 28.7 µM), hits mostly inhibitors; 310,000 compounds, 5.9% hits
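First compound was added to culture medium, then infected red cells at 0.1% parasitemia and 2% hematocrit (final). After incubation at 37 C under 5% CO2, luciferase detection reagent was dispensed and light output recorded.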
Shiga toxin inh: inhibitors of Shiga toxin in Vero cells | Vero cells, Shiga toxin protein synthesis inhibition reporter | inhibition, % at 38.7 µM | 290,000 compounds, 9.2% hits; in the data active means inhibition mostly above about 28%, no sharp cut-off; inactive means mostly below about 43%
AMA1 RON2 block: inhibitors of Plasmodium falciparum AMA1-RON2 interaction; Potency, µM (top dose mostly 58.2 µM), actives largely listed as inhibitors; 360,000 compounds, 0.2% hits; AlphaScreen AMA1-biotinylated RON2 peptide binding; further: nearly all actives have a fitted effect of over 45% in size
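AMA1 (3D7) with his tag at 25 nM final met compounds first, then biotinylated RON2 peptide at 25 nM; detection used donor plus acceptor beads, 10 µg/mL apiece, read by AlphaScreen after 30 min at room temperature.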
HCV inh: blocks hepatitis C virus. Huh7.5.1 HCVcc-Cre infection, luciferase reporter, 44 h. Potency, µM (highest dose often 41.8 µM), usual class: inhibitors. 340,000 compounds, 3.4% hits
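HCVcc-Cre virus at an moi near 0.5 was added right after compound to cells cultured 4 h from seeding (1,000 cells/well). Luciferase activity was determined 44 h later, 15 min after substrate addition at RT.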
Pf growth 96h: inhibits malaria parasite growth, 96 h | P. falciparum luciferase reporter growth, 96 h | Potency, µM (doses to about 28.7 µM), most hits filed as inhibitors | 320,000 compounds, 6.9% hits
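Compounds incubated with erythrocytes infected by luciferase-expressing P. falciparum (2% hematocrit, 0.05% parasitemia final) for 96 hours, 37 C in 5% CO2. Growth inhibition scored as decreased luciferase luminescence.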
Cycloheximide cs: affects cycloheximide protein synthesis inhibition readout, counter-screen; 300,000 compounds, 12% hits; cell reporter, cycloheximide protein synthesis inhibition counterscreen; max response, %; AID 2314; in the data active means max response mostly above about 13%, no sharp cut-off; inactive means mostly below about 14%; further: read at 38.3 µM for the half of the compounds with a filed dose
Each line names hits and unclear results; the compound was inactive in the other large screens. Unless noted, the call rests on the fitted dose curve; in most records, active means well fitted curve in the direction sought with a large enough effect; inconclusive means small, poorly fitted or top-dose-only effect, or another doubt; inactive means no such curve, though single readings can be large; an effect the other way counts as inactive or inconclusive.

O=C1c2ccccc2C(Nc2ccc3c(c2)OCO3)N1Cc1ccc2c(c1)OCO2 (stereo unspecified)	Pf growth 48h 9.28µM, HCV inh inconclusive, Pf growth 96h 3.29µM, Cycloheximide cs 37.7
COC(=O)/C(=C1/Oc2cc3c(cc2S1)OCO3)C(F)(F)F	none
CCNC(=O)C1(C)CCCN(C(=O)c2ccc3c(c2)C(C)(C)CCC3(C)C)C1 (stereo unspecified)	none (no result: Pf growth 48h, Shiga toxin inh, HCV inh, Pf growth 96h, Cycloheximide cs)
CCc1nc(SCC(=O)N2CCCC2)c2c(=O)n(C)c(=O)n(C)c2n1	none (no result: HCV inh)
CC1(C)Oc2ccc(C(=O)Nc3ccccc3)cc2N(CC#N)C1=O	Shiga toxin inh 38, Pf growth 96h 2.9µM, Cycloheximide cs 18
CCN1C(=O)[C@H]2[C@@H](c3ccc(C(F)(F)F)cc3)N[C@]3(CCCN(Cc4ccco4)C3=O)[C@H]2C1=O	none (no result: Pf growth 48h, Shiga toxin inh, HCV inh, Pf growth 96h, Cycloheximide cs)
COc1ccccc1C(=O)N/N=C(\C)c1ccc(NC(=O)C2CC2)cc1	Pf growth 96h inconclusive
COc1cc(/C=C/C(=O)c2ccc3c(c2)OCCO3)cc(Br)c1OCC(=O)N(C)C	Pf growth 48h inconclusive, HCV inh 7.08µM, Pf growth 96h inconclusive
Cc1ccc(/C=C/C(=O)Nc2ccc(S(=O)(=O)Nc3onc(C)c3C)cc2)cc1	none
COc1ccc(CCNC(=O)C/C(C)=N/NC(=O)c2cnccn2)cc1	Shiga toxin inh 41.4, Cycloheximide cs 35.7
O=C(CCc1ccccn1)NC1CCCc2c1cnn2-c1ccc(F)cc1F (stereo unspecified)	HCV inh inconclusive
Cc1ccc(NC(=O)Nc2nnc(Cc3ccc([N+](=O)[O-])cc3)s2)cc1C	Pf growth 48h inconclusive, HCV inh inconclusive, Pf growth 96h inconclusive, Cycloheximide cs 18
CCOC(=O)c1[nH]c2ccc(Br)cc2c1NC(=O)CCN1CCN(C(=O)OCC)CC1	Pf growth 48h 10µM
Cn1c(=O)c2cc(NC(=O)Nc3ccccc3)ccc2n1Cc1ccccc1	none (no result: Pf growth 48h, Shiga toxin inh, HCV inh, Pf growth 96h, Cycloheximide cs)
CSc1ccc(/C=N/Nc2ccc(Cl)c(C(=O)O)c2)cc1	Shiga toxin inh 188.7, Cycloheximide cs 52.1
CN(Cc1cccc(F)c1)C(=O)c1cc(S(=O)(=O)N2CCOCC2)ccc1N1CCCC1	Pf growth 48h inconclusive, Pf growth 96h inconclusive (no result: Shiga toxin inh, Cycloheximide cs)
CC12CCC(=O)N1C(C(=O)NNC(=O)c1ccccc1Cl)CS2 (stereo unspecified)	none (no result: Shiga toxin inh, Cycloheximide cs)
O=S(=O)(c1ccc(Cl)c(NC(=S)N/N=C/c2ccc(O)cc2)c1)N1CCOCC1	HCV inh inconclusive, Pf growth 96h 3.29µM, Cycloheximide cs 17.8
CCn1c(=O)c(=O)[nH]c2cc(C(=O)NC(C)c3ccc(S(N)(=O)=O)cc3)ccc21 (stereo unspecified)	Pf growth 48h inconclusive
Cc1cc(O)ccc1N/C=C1\CCCC1=O	Shiga toxin inh 41.9, Pf growth 96h inconclusive, Cycloheximide cs 13.4
Cc1onc(-c2ccccc2)c1C(=O)N(Cc1ccccc1)C(C)C	none
CCOC(=O)[C@]12CCC=C1N(CCC1=CCCCC1)C(=O)[C@H](CC(=O)NCc1ccccc1)C2	none (no result: Pf growth 48h, Shiga toxin inh, HCV inh, Pf growth 96h, Cycloheximide cs)
O=C(CSc1ccc(-c2ccccn2)nn1)c1ccc(F)cc1	Shiga toxin inh 51, Cycloheximide cs 33
CC(C)(C)C(=O)Nc1ccc(C(=O)NNC(=O)Cc2ccccc2)cc1	Pf growth 96h 2.94µM, Cycloheximide cs 14.8
O=C(c1ccc(S(=O)(=O)N2CCOCC2)cc1)N1CCN(c2ccc(F)cc2)CC1	none (no result: Pf growth 96h)
COc1ccccc1OCC(=O)Nc1ccc(S(=O)(=O)N(C)c2ccccc2)cc1	Pf growth 48h inconclusive, HCV inh 11µM, Pf growth 96h inconclusive
COc1ccccc1NC(=O)CSc1nnc(-c2ccccn2)n1Cc1ccco1	Pf growth 48h inconclusive, Pf growth 96h 11.7µM
CC1CCCCN1C(=O)C(Cc1ccccc1)N1C(=O)C2CCCCC2C1=O (stereo unspecified)	Pf growth 96h 13µM
Cc1cc2c3c(c1C)C1(C(=O)N3C(C)(C)CC2C)C(C#N)=C(N)Oc2cc(O)ccc21 (stereo unspecified)	Pf growth 96h 10µM (no result: Pf growth 48h)
O=[N+]([O-])c1ccc(COc2ccccc2CN2CCCCC2)cc1	HCV inh inconclusive (no result: Pf growth 48h, Shiga toxin inh, Pf growth 96h, Cycloheximide cs)
COc1ccc(N2CCN(C(=O)CSc3nnc(C4CC4)n3C3CC3)CC2)cc1	none (no result: Pf growth 48h, Shiga toxin inh, HCV inh, Pf growth 96h, Cycloheximide cs)
O=[N+]([O-])c1ccccc1OCc1nc(-c2cccs2)no1	Shiga toxin inh 178.9, Cycloheximide cs 61.1
COC(=O)C1CCc2c(ccc3c2CCCC3)C1=O (stereo unspecified)	none (no result: Pf growth 48h, Shiga toxin inh, Pf growth 96h, Cycloheximide cs)
COc1ccc(NC(=O)CSc2nc3c(oc4ccccc43)c(=O)n2Cc2ccco2)cc1Cl	none (no result: Pf growth 48h, AMA1 RON2 block, HCV inh, Pf growth 96h)
CC(Oc1cccc(Cl)c1)C(=O)Nc1nc(-c2ccccn2)cs1 (stereo unspecified)	Pf growth 48h 2.6µM, HCV inh 6.3µM, Pf growth 96h 2.6µM (no result: Shiga toxin inh, Cycloheximide cs)
CCOC(=O)c1ccc(NC(=O)c2nc[nH]c2C(=O)NCCCCNC(=O)c2[nH]cnc2C(=O)Nc2ccc(C(=O)OCC)cc2)cc1	Pf growth 48h inconclusive, Pf growth 96h 1.47µM (no result: Shiga toxin inh, Cycloheximide cs)
CCN1CCN(Cc2ccc(NC(=O)c3cc(NC(=O)C(=O)c4c[nH]c5ccccc45)cc(OC)c3)cc2C(F)(F)F)CC1	Pf growth 48h 0.37µM, AMA1 RON2 block inconclusive, Pf growth 96h 0.13µM
O=C(O)C(C1CCCCC1)C1(O)CCCC1 (stereo unspecified)	none (no result: Pf growth 48h, Shiga toxin inh, Pf growth 96h, Cycloheximide cs)
C/C(=N\O)C(C)(C)Nc1ccccc1F	none
Cc1cc(F)ccc1NC(=O)CCc1ccc(S(=O)(=O)N2CCOCC2)cc1	Pf growth 48h inconclusive, Pf growth 96h inconclusive (no result: Shiga toxin inh, Cycloheximide cs)
CCCCOC(=O)c1ccc(NC(=O)C(CCS(C)(=O)=O)NC(C)=O)cc1 (stereo unspecified)	Pf growth 96h 5.2µM
O=C(c1ccc2c(=O)n(Cc3ccccc3Cl)c(=S)[nH]c2c1)N1CCCC1	Pf growth 48h inconclusive
O=C(c1cc(-c2ccc(Cl)s2)nc2ccccc12)N1CCCC1	none (no result: Pf growth 48h, Shiga toxin inh, Pf growth 96h, Cycloheximide cs)
COc1cccc(C2(C)NC(=O)N(CC(=O)Nc3ccc(N4CCOCC4)cc3)C2=O)c1 (stereo unspecified)	none (no result: Pf growth 48h, Shiga toxin inh, Pf growth 96h, Cycloheximide cs)

Compound activity as filed in PubChem BioAssay.
